Source: PubChem (National Center for Advancing Translational Sciences (NCATS))
TDP1 cell noCPT: qHTS for Inhibitors of human tyrosyl-DNA phosphodiesterase 1 (TDP1): qHTS in cells in absence of CPT; DT40 Tdp1-/- hTDP1 cells, no CPT, ATP luminescence, 48 h; Potency, µM (doses to about 46.2 µM), for the others: at the top dose activity change, negative = growth inhibition, actives largely listed as inhibitors; actives 15% (n = 420,000); note: % is set by controls: 0 for no effect and ±100 for the full control effect; nearly all actives have a fitted effect of over 55% in size
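Luminescent ATP content (CellTiter-Glo) served as the growth readout. Knockout chicken DT40 cells expressing human TDP1 were exposed to compounds without camptothecin for a minimum 48 hr at 37 °C.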
ATXN2 expr inh: ATXN2 expression inhibition | HEK-293 ATXN2-luciferase reporter, luminescence, 24 h | Potency, µM (series often up to 57 µM), for the others: top-dose activity change, negative = inhibition, hits mostly inhibitors | actives 0.72% (n = 360,000); note: % is set by controls: 0 for no effect and ±100 for the full control effect; nearly all actives have a fitted effect of over 55% in size
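ATXN2-luciferase reporter cells (luciferase flanked by upstream and downstream ATXN2 gene portions) were treated 24 h at 37 °C with compounds at up to 57 uM. SteadyGlo luminescence gave expression; GF-AFC fluorescence gave viability.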
S2 tox: cell viability loss in ATXN counter-screen; S2 cells (HEK-293 line with an ATXN2-luciferase reporter) viability, CellTiter-Fluor protease fluorescence, 24 h; Potency, µM (doses to about 56.7 µM), actives largely listed as cytotoxic; actives 0.49% (n = 400,000); AID 651635; note: nearly all actives have a fitted effect of over 40% in size
TGFb SMAD3 inh: inhibitors of TGF-b signaling; HepG2 CAGA-GFP TGF-b/SMAD3 reporter, GFP fluorescence, 18 h; TGF-beta stimulated, 500 pg/mL final; Potency, µM (titrated, usually from 46.1 µM), for the others: top-dose activity, negative = inhibition, usual class: inhibitors; actives 1.2% (n = 410,000); note: % is set by controls: 0 for no effect and ±100 for the full control effect; nearly all actives have a fitted effect of over 65% in size
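HEPG2 CAGA-GFP reporter cells (1000/well, DMEM with 1% FBS) received compounds, then recombinant TGF-beta at 500 pg/mL final for 18 hours at 37 degrees C. Per-cell GFP summed per well was normalised to unstimulated and stimulated DMSO controls before curve fitting.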
TDP1 cell CPT: growth inhibition of DT40 Tdp1-/-;hTDP1 cells with camptothecin (screen for TDP1 inhibitors) | chicken DT40 Tdp1-/-;hTDP1 cells + 20 nM CPT, ATP luminescence, 48 h | Potency, µM (series often up to 46.2 µM), without a hit: top-dose activity change, negative = growth inhibition, usual class: inhibitors | actives 12% (n = 420,000); note: % is set by controls: 0 for no effect and ±100 for the full control effect; nearly all actives have a fitted effect of over 55% in size
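Cell growth measured by CellTiter-Glo luminescence after a minimum 48 h, 37 C compound exposure with 20 nM CPT in Tdp1-knockout DT40 cells stably expressing hTDP1, seeded 400/well; qHTS titration format.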
HepG2 viability: kills HepG2 cells in TGF-b inhibitor counter-screen; HepG2 CAGA-GFP viability, ATP luminescence, 18 h; actives 0.76% (n = 410,000); Potency, µM (highest dose often 46.1 µM), inactives show at the highest dose activity change, negative = cytotoxicity, most hits filed as cytotoxic
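CellTiter-Glo luminescence gave cytotoxicity after 18 hours at 37 degrees C. The cells were HepG2 CAGA-GFP in 1% FBS DMEM, stimulated with 500 pg/mL TGF-beta after compound addition. %Activity was normalised to no-cell wells (complete cell-killing) and DMSO (no toxicity), and curves were fitted and classified.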
The depositor's hits bear a star. Only some compounds are listed: those with a hit (about 17% of all), similar ones and a draw of the others. Calls come from the whole dose curve; as a rule, active = well fitted curve in the direction sought with a large enough effect; inconclusive = small, poorly fitted or top-dose-only effect, or another doubt; inactive = no such curve, though single readings can be large; an effect the other way counts as inactive or inconclusive. Potency is the fitted concentration of half-maximal effect.

`CN1CCc2nc3sc(C(=O)Nc4c(F)cccc4F)c(N)c3cc2C1` gave TDP1 cell noCPT inconclusive, TGFb SMAD3 inh -13%, TDP1 cell CPT inconclusive and HepG2 viability 1%.
Screening NC(=O)c1cc(S(=O)(=O)NC2CCCCC2)co1 returned TDP1 cell noCPT -25%, ATXN2 expr inh 8%, S2 tox inactive, TGFb SMAD3 inh -1%, TDP1 cell CPT -21% and HepG2 viability 1%.
`CCOC(=O)c1c[nH]n(-c2ccc(C)cc2)c1=O` gave TDP1 cell noCPT -13%, ATXN2 expr inh 6%, S2 tox inactive, TGFb SMAD3 inh 17%, TDP1 cell CPT -11% and HepG2 viability 1%.
`CC1(c2ccccc2)NC(=O)N(CC(=O)Nc2ccc([N+](=O)[O-])cc2)C1=O` (centres undefined) gave TDP1 cell noCPT inconclusive, ATXN2 expr inh -8%, S2 tox inactive, TGFb SMAD3 inh -13%, TDP1 cell CPT 26µM* and HepG2 viability -5%.
CCCCCC(=O)N1C[C@H](O)[C@@H](n2cc(COC(=O)c3ccccc3)nn2)C[C@@H]1c1ccc(Cl)cc1 was read as TDP1 cell noCPT 26µM*, ATXN2 expr inh -14%, S2 tox inactive, TGFb SMAD3 inh -4%, TDP1 cell CPT inconclusive and HepG2 viability -7%.
Screening COc1ccc(Cl)cc1NC(=O)CN1CCC(n2nnc3cc(C)ccc32)CC1 returned TDP1 cell noCPT 23µM*, ATXN2 expr inh -17%, S2 tox inconclusive, TGFb SMAD3 inh -11%, TDP1 cell CPT inconclusive and HepG2 viability -21%.
For O=C(CCCSc1ccccc1)Nc1nc(-c2ccccn2)cs1 the results were TDP1 cell noCPT 16µM*, ATXN2 expr inh -32%, S2 tox inactive, TGFb SMAD3 inh -20%, TDP1 cell CPT 29µM* and HepG2 viability 0%.
CN1CCN(c2nc3c(c(=O)[nH]c(=O)n3C)n2CCOc2ccccc2)CC1 was read as TDP1 cell noCPT inconclusive, ATXN2 expr inh -13%, S2 tox inactive, TGFb SMAD3 inh 1%, TDP1 cell CPT inconclusive and HepG2 viability -64%.
For S=C(c1ccc2c(c1)OCO2)N1CCN(c2cccc(Cl)c2)CC1 the results were TDP1 cell noCPT 4.1µM*, ATXN2 expr inh -6%, S2 tox inactive, TGFb SMAD3 inh 1%, TDP1 cell CPT 3.7µM* and HepG2 viability 11%.
O=C1NC[C@H](CCCCN2C[C@H](Cc3ccc(O)cc3)N(CCc3ccc(O)cc3)C(=O)C2=O)N(CCc2ccccc2)C1=O was read as TDP1 cell noCPT -3%, ATXN2 expr inh 18%, S2 tox inactive and TDP1 cell CPT 1%.
Fc1cc(-c2cccc3ncc(-c4cnn(C5CCNCC5)c4)nc23)cc(F)c1CN1CCOCC1 was read as ATXN2 expr inh 24µM*.
`CCCCCCC(=O)NNC(=O)c1c(O)c2ccccc2n(CCC)c1=O` gave TDP1 cell noCPT inconclusive, ATXN2 expr inh -12%, S2 tox inactive, TGFb SMAD3 inh 10%, TDP1 cell CPT inconclusive and HepG2 viability 2%.
